Rows were chosen to be rich in hits. Some 12% of all compounds tested hit in one or more screens of this group.
Sfp PPTase inh – Sfp phosphopantetheinyl transferase inhibition. Q9F4F7. Biochemical Sfp PPTase activity, qHTS. Potency, µM, for inactives: largest response in the series, negative = inhibition, hits mostly inhibitors. 310,000 compounds, 3.5% hits. AID 1490;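 note: the enzyme is Sfp with the accession as filed and its product quenches rhodamine fluorescence; 0% = enzyme reaction without inhibitor and -100% = no enzyme wells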
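Reaction rates are the 30-min fluorescence difference (ex 525, em 598 nm) in wells containing 15 nM Sfp, 5 uM rhodamine-CoA and 12.5 uM BHQ-2-YbbR at pH 7.6 with 10 mM MgCl2.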
L3MBTL1 inh – L3MBTL1 (human) inhibition; AID 485360; AlphaScreen L3MBTL1–H3K9me1 peptide binding; 230,000 compounds, 0.66% hits; Potency, µM (series often up to 57.1 µM), inactives show at the top dose activity, negative = inhibition, actives largely listed as inhibitors; note: % is set by controls: 0 for no effect and ±100 for the full control effect; nearly all actives have a fitted effect of over 60% in size
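AlphaScreen proximity signal between nickel-chelate acceptor and streptavidin donor beads (final 10 ug/mL) reports binding of 50 nM L3MBTL1 to 75 nM biotin-H3 K9me1 peptide; complex incubated with compounds 30 min at room temperature; cefsulodin titration as control.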
G9a block – G9a (human) methyltransferase inhibition. Q96KQ7. G9a H3K9 monomethylation, AlphaScreen, 2 h. Potency, µM (highest dose often 102 µM), for the others: top-dose activity, negative = inhibition, actives largely listed as inhibitors. 350,000 compounds, 8.8% hits. AID 504332; note: % is set by controls: 0 for no effect and ±100 for the full control effect; nearly all actives have a fitted effect of over 75% in size
Target sequence (Q96KQ7 913-1193 limits assumed): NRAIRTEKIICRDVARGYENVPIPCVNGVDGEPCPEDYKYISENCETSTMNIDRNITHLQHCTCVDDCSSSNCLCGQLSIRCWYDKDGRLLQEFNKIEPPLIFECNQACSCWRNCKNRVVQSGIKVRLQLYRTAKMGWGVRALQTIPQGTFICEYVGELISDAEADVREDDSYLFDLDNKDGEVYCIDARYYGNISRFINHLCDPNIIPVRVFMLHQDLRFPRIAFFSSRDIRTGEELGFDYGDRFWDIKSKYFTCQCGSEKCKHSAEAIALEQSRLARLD
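Step 1: enzyme (final 20 nM) with compound, 15 min RT. Step 2: substrate peptide 500 nM and SAM 20 uM, 2 h RT. Step 3: anti-H3K9me1 antibody and AlphaScreen beads, 10 min, then plate read.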
BAZ2B inh – BAZ2B (human) inhibition | Potency, µM (doses to about 114 µM), for the others: at the top dose activity change, negative = inhibition, usual class: inhibitors | 360,000 compounds, 4.4% hits | Q9UIF8 | AlphaScreen BAZ2B-H3K14Ac peptide displacement; note: % is set by controls: 0 for no effect and ±100 for the full control effect; nearly all actives have a fitted effect of over 60% in size
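AlphaScreen displacement: compounds (up to 110uM) incubated 30 min at room temperature with a preformed 50 nM BAZ2B/50 nM biotinylated H3K14Ac peptide complex in PBS pH 7.4 with Tween-20. Donor and acceptor beads at 10 ug/mL final added, 20 min light-protected before reading.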
JMJD2A Tudor – inhibitors of human JMJD2A Tudor domain | O75164 | AlphaScreen JMJD2A-Tudor / H3K4me3 peptide binding | Potency, µM (series often up to 114 µM), inactives show top-dose activity change, negative = inhibition, most hits filed as inhibitors | 390,000 compounds, 4.4% hits; note: % is set by controls: 0 for no effect and ±100 for the full control effect; nearly all actives have a fitted effect of over 50% in size
HP1b chromo inh – blocks HP1-beta chromodomain binding to methylated histone tails; P83916; AlphaScreen HP1-beta / biotin-H3K9me3 peptide binding; Potency, µM (top dose mostly 114 µM), for inactives: at the highest dose activity change, negative = inhibition, most hits filed as inhibitors; 390,000 compounds, 0.56% hits; note: nearly all actives have a fitted effect of over 70% in size
Target sequence (P83916 whole entry, looked up): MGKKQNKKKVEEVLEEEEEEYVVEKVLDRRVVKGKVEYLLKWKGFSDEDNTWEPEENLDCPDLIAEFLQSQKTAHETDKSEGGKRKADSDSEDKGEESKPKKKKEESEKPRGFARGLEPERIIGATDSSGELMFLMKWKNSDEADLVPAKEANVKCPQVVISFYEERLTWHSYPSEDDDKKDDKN
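HP1-beta protein (50 nM final) preincubated 30 min at room temperature with biotinylated H3(1-18)K9me3 peptide (50 nM) in PBS pH 7.4, 0.01% Tween-20, then compound added for 30 min. AlphaScreen streptavidin donor/nickel chelate acceptor beads (10 ug/mL final), 30 min dark, luminescence read.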
An asterisk follows results filed as active; ? = inconclusive; / = no result shown; [ ] = dose if it differs, or a comment. Calls come from the whole dose curve; as a rule, active = well fitted curve in the direction sought with a large enough effect; inconclusive = small, poorly fitted or top-dose-only effect, or another doubt; inactive = no such curve, though single readings can be large; an effect the other way counts as inactive or inconclusive. Potency is the fitted concentration of half-maximal effect.

SMILES | Sfp PPTase inh | L3MBTL1 inh | G9a block | BAZ2B inh | JMJD2A Tudor | HP1b chromo inh
Cc1nc2c3ccccc3nc(NNC(=O)CCC(=O)NCCC(C)C)n2n1 | -5.3% | ? | 50.1µM* | -1.3% | 7.7% | 37.2%
Cc1cccc(N2CCN(S(=O)(=O)c3ccc4c(c3)CCN4C(=O)CCC(=O)O)CC2C)c1 (stereo unspecified) | -2.1% | / | ? | ? | 56.2µM* | ?
N#C/C(=C\c1ccc(N2CCOCC2)o1)c1ccccc1 | 25.1µM* | 36.5% | ? | 39.8µM* | ? | -14.2%
Cc1cccc(-n2ncc(C(=O)N3CCN(Cc4ccccc4)CC3)c2C2CCN(C(=O)OC(C)(C)C)CC2)c1 | / | / | -35.1%[59 µM] | 3.1%[57.1 µM] | -18.4% | 28.0%
COc1cc2c(cc1OC)CN(C(=O)CSc1nnc3scc(-c4ccccc4)n13)CC2 | 70.8µM* | -6.0% | 14.1µM* | -24.4% | -16.2% | 50.8%
Nc1c(C(=O)c2ccc(Br)s2)oc2ccccc12 | -18.9% | 2.5% | 44.7µM* | -3.1% | 11.5% | 32.4%
COC(=O)c1cc(NC(=O)c2cccc(C(F)(F)F)c2)c(=O)oc1C | ? | / | 28.2µM* | -7.1% | -4.7% | 44.4%
CCOc1cccc(=O)c2c(C)n(-c3ccc(C(=O)O)cc3)c(C)c12 | 28.2µM* | ? | / | 50.1µM* | ? | ?
CC(=O)c1cccc(-n2c(=O)c3c4c(sc3n(Cc3ccccc3Cl)c2=O)CN(C(C)=O)CC4)c1 | / | / | -5.1%[59 µM] | 1.6% | -4.4% | 34.7%
CNC(=O)c1cc2n(n1)CCCN(Cc1ccc(F)cc1)C2=O | / | / | -1.7%[12.7 µM] | 1.3% | 11.3% | 34.7%
C=CC(C)(C)c1c(O)c(CC=C(C)C)c(O)c2c(=O)c3ccc(O)c(O)c3oc12 | / | / | / | / | 50.1µM* | -15.2%
O=C(O)[C@@H]1CCCN1C(=O)CCc1c[nH]c2ccccc12 | 10.1% | / | -5.7% | 4.9% | -18.5% | 30.8%
CC1CCCC(N2CCN(C(=O)c3ccccc3F)CC2)C1 (stereo unspecified) | 10.4% | 2.7% | -4.7% | -2.2% | -4.8% | 39.8%
Cc1nc(C/C(=N\N)c2ccc(O)cc2O)cs1 | -15.3% | -3.1% | 31.6µM* | -22.0% | -17.3% | 7.8%
O=C(Cn1c(=O)n(-c2ccc(F)c(Cl)c2)c(=O)c2sc3ccccc3c21)NC1CCCC1 | / | / | -31.5%[59 µM] | 4.3% | -1.7% | 39.5%
CN(C)c1ccc(C(CNC(=O)c2ccccc2Cl)N2CCCC2)cc1 (stereo unspecified) | / | / | ? | -27.5% | -23.5% | -3.1%
COc1ccc(CC(=O)NNC(=O)c2cccs2)cc1OC | 23.1% | 5.5% | 2.5% | -6.4% | 31.6µM* | 16.2%
O=C(O)Cc1sc(-c2ccc(Cl)cc2)nc1-c1ccccc1 | 15.1% | -2.7% | -47.2%[12.7 µM] | 0.5% | 25.1µM* | ?
CCCn1c(SCC(=O)Nc2cc(S(=O)(=O)N3CCOCC3)ccc2OC)n[nH]c1=O | 39.8µM* | -0.4% | 3.16µM* | -23.6% | -5.5% | -6.5%
Cc1ccc(OCCCN2CCOCC2)cc1 | -10.1% | 7.2% | 39.8µM* | ? | 10µM* | ?
Cc1ccc(-c2nnc(SCC(=O)NC(C)(C)C)nc2-c2ccc(C)cc2)cc1 | / | / | ? | -29.0% | ? | 5.9%
CC1(C)Cc2nc3sc(C(=O)NCCO)c(N)c3cc2CO1 | ? | -2.6% | 11.2µM* | 11.3% | -22.1% | 17.7%
O=S(=O)(Cc1ccccc1)NCc1ccccn1 | -12.5% | / | ? | -11.5% | 3.55µM* | 7.9%
CC(C)C(NS(=O)(=O)c1ccc2c(c1)oc(=O)n2C)C(=O)N1CCN(c2cccc(Cl)c2)CC1 (stereo unspecified) | / | / | 11.3%[59 µM] | 6.0% | -11.8% | 46.1%
CC(C)CCn1c(O)c(N=NC(=O)Cn2ccc(C(F)(F)F)n2)c2ccccc21 | 20.1% | -3.4% | -8.9%[59 µM] | 3.0% | 50.1µM* | 4.5%
SMILES | Sfp PPTase inh | L3MBTL1 inh | G9a block | BAZ2B inh | JMJD2A Tudor | HP1b chromo inh
CCOC(=O)C1CCN(C(=O)Cn2ncc3c4ccccc4n(Cc4ccc(F)cc4)c3c2=O)CC1 | / | / | 6.0%[59 µM] | -5.0% | -8.4% | 23.2%
Cc1cc(C)c(-c2cc(NC(=O)COC(=O)c3ccc(C#N)cc3)n(-c3ccccc3)n2)cc1C | 14.3% | -1.7% | 31.6µM* | -32.5% | -11.2% | 28.1%
COCCn1nnnc1C(c1ccccc1)N1CCN(C(=O)c2ccco2)CC1 (stereo unspecified) | -9.8% | / | ? | ? | ? | -4.7%[57 µM]
C=C1CC[C@H](O)C/C1=C/C=C1\CCC[C@]2(C)[C@@H]([C@H](C)CCCC(C)(C)O)CC[C@@H]12 | 21.3% | / | 0.7%[12.7 µM] | / | / | /
COCCn1c(-c2ccc(C)cc2)nc2oc3cc(OC)ccc3c(=O)c2c1=O | -4.7% | 13.7% | / | -0.3% | -27.8% | 29.8%
CC(C)Cn1cc(NC(=O)NCc2cccc(Cl)c2)c2ccccc2c1=O | / | / | ? | 0.4%[57.1 µM] | -17.8% | 28.5%
CC(=O)N1CCc2cc(Br)cc(S(=O)(=O)N3CCC(C(=O)O)CC3)c21 | 19.7% | / | 50.1µM* | -29.7% | -13.1% | -0.1%
CCCc1cc(N2CCN(c3ccccc3F)CC2)n2cnnc2n1 | / | / | 11.4%[59 µM] | -2.7% | -9.7% | 42.3%
CC1CCc2[nH]c3ccc(C(=O)N(C)CC(=O)Nc4ccccc4Cl)cc3c2C1 (stereo unspecified) | / | -4.5% | 50.1µM* | ? | ? | -36.8%
CCOC(=O)c1nc(N/N=C/c2ccccc2)sc1Br | -9.2% | -4.4% | 44.7µM* | -30.3% | -19.2% | 8.8%
S=C(Nc1ccccc1)N1CCn2cccc2C1c1cccnc1 (stereo unspecified) | 1.2% | -11.5% | ? | -38.9% | ? | -11.5%
O=C(N/N=C/c1ccc(-c2ccc(S(=O)(=O)Nc3ncccn3)cc2)o1)c1cc2ccccc2cc1O | 50.1µM* | / | ? | 17.8µM* | 50.1µM* | 28.2µM*
COc1ccc(OC)c(CCNC(=O)c2cnn(-c3ccccc3Cl)c2C2CCN(C(=O)OC(C)(C)C)CC2)c1 | / | / | -40.4%[59 µM] | -21.8%[57.1 µM] | -31.4% | 7.6%
O=C(c1ccc2ccccc2c1)N1CCN(c2ccccn2)CC1 | 13.2% | 3.3% | 6.2% | -24.7% | -19.1% | 7.9%
CCCN1CCC(=NNc2ccc(S(=O)(=O)N3CCOCC3)cc2[N+](=O)[O-])CC1 | -4.7% | 19.8% | 10.9%[59 µM] | 16.4% | ? | -31.8%
CC(NCC1COc2ccccc2O1)C1COc2ccccc2O1 (stereo unspecified) | ? | / | -26.9% | ? | 3.98µM* | -3.6%[57 µM]
O=c1[nH]c(CSc2nc3ccccc3s2)nc2cc(Cl)ccc12 | -23.5% | -4.0% | 28.2µM* | -15.7% | / | /
CCCCc1nn2c(=O)cc(COC(=O)c3ccc(NC(=O)C4CCCCC4)cc3)nc2s1 | / | / | -13.8%[12.7 µM] | -8.7% | -12.9% | 18.1%
CCCN1CCC(N(CCc2ccccc2)Cc2ccccc2)CC1 | 1.6% | -5.5% | -22.4% | -2.0% | -15.9% | 20.6%
CCC(=O)N(C1=C(NC(C)C)C(=O)c2ccccc2C1=O)C(C)C | -13.2% | -14.9% | 44.7µM* | -31.1% | -23.7% | -0.4%
